# System: AAK1
# Settings: concentration: 1 μM, replicates: in singlicate; n = 1
# 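Note: KINOMEscan kinase panel screen.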
row,Structure (SMILES),%Inh [%]
1,CNc1nccc(-c2c(-c3ccc(F)cc3)ncn2C2CCN(C)CC2)n1 [SB-222903],0
2,CSc1nn2c(=O)cc(N3CCOCC3)nc2n1Cc1cccc(Cl)c1Cl [GSK2347225],7
3,CN1CCC(n2cnc(-c3ccc(F)cc3)c2-c2ccnc(NC3CCNCC3)n2)CC1 [SB-229482],7
4,O=C(c1ccc(-c2cc(-c3c[nH]nc3-c3ccccn3)ccn2)cc1)N1CCCC1 [GW792479],12
5,Nc1n[nH]c2nnc(-c3ccccc3)cc12 [SB-517389],16
6,O=C(Nc1ccccc1)Nc1ccc(Oc2ccc3nccn3n2)cc1,0
7,O=c1cc(N2CCOCC2)nc2n(Cc3cccc(Cl)c3)ccn12 [GSK2296823],0
8,Clc1ccc(-c2cc(-c3c[nH]nc3-c3ccccn3)ccn2)cc1 [GW681251],2
9,NC(=O)c1sc(-n2cnc3ccccc32)cc1OCc1ccccc1F [GSK1024306],45
10,Nc1nc(-c2ccccn2)c(-c2ccnc3ccccc23)s1 [GW548057],1
11,CS(=O)(=O)CCNCc1ccc(-c2ccc3ncnc(Nc4ccc(OCc5ccccc5)c(Cl)c4)c3c2)o1.Cl [GW574783],13
12,CCCc1ccc(S(=O)(=O)NC2CCN(c3ccnc(Nc4ccc(OC)cc4)n3)C2)cc1 (centres unmarked) [GSK1379737],0
13,Nc1nc(-c2cccnc2)c(-c2ccnc3ccccc23)s1 [GW684083],57
14,COc1ccc(-c2oc3ncnc(N)c3c2-c2ccc(OC)cc2)cc1 [SB-589132],6

# From paper PMC5540273 (PLoS ONE, 2017)
